High-throughput results (PubChem BioAssay)
FMDV antiviral: antivirals against foot and mouth disease virus; FMDV antiviral cell-based qHTS; Potency, µM (highest dose often 57.9 µM), without a hit: top-dose activity change, negative = inhibition, actives largely listed as inhibitors; 410,000 compounds, 1.2% hits; calls by dose curve; tested in HEK293T cells; further: read-out not given here; potency means the concentration at half of the fitted maximal effect; nearly all actives have a fitted effect of over 45% in size
HCMV inh: inhibitors of human cytomegalovirus; HFF cells, HCMV-luciferase reporter, 72 h; active compounds read low; activity change, negative = inhibition, % at 57.5 µM; 410,000 compounds, 4.5% hits; AID 1259415; in the data active means activity change below about -60%; inconclusive means no clear call, values can overlap the other calls; inactive means above about -39%
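Human foreskin fibroblasts infected with luciferase-reporter HCMV at MOI 1 PFU/cell, compounds at two doses. Luciferase measured 72 h post infection; normalized to buffer-only basal and Salinomycin (10uM) controls.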
MARV entry inh: Marburg virus entry inhibition; Marburg virus pseudotyped entry inhibition, cell reporter; Potency, µM (titrated, usually from 37.8 µM), for the others: at the highest dose activity change, negative = inhibition, hits mostly inhibitors; 300,000 compounds, 1.8% hits; calls by dose curve; tested in HEK293 cells; further: potency means the concentration at half of the fitted maximal effect
LASV entry inh: Lassa virus entry inhibition; Lassa virus pseudotype entry inhibition, cell reporter; Potency, µM (titrated, usually from 37.9 µM), for the others: at the top dose activity change, negative = inhibition, actives largely listed as inhibitors; 300,000 compounds, 1.2% hits; calls by dose curve; tested in HEK293 cells; further: potency means the concentration at half of the fitted maximal effect; nearly all actives have a fitted effect of over 50% in size
HCV inhibitor: blocks hepatitis C virus; Huh7.5.1 HCVcc-Cre infection, luciferase reporter, 44 h; Potency, µM (highest dose often 41.8 µM), for the others: at the top dose activity change, negative = inhibition, most hits filed as inhibitors; 340,000 compounds, 3.4% hits; active means well fitted inhibition curve with a large enough effect; inconclusive means small, poorly fitted or top-dose-only effect, or another doubt; inactive means no such curve, though single readings can be large or run the other way; further: potency means the concentration at half of the fitted maximal effect
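Cells seeded at 1,000/well and cultured 4 h, then compounds added followed by HCVcc-Cre virus (~0.5 moi). After 44 h further culture, luciferase substrate was added, plates held 15 min at room temperature, and luminescence read for 15 sec.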
The depositor's hits bear a star; u = inconclusive; x = no result shown; ! = not confirmed by another sample; [ ] = dose if it differs, or a comment. Sampled rows, rich in hits. Any-hit rate of the full collection: about 7.9%. On the % scale 0 is the no-effect control and ±100 the full control effect.

SMILES	FMDV antiviral	HCMV inh	MARV entry inh	LASV entry inh	HCV inhibitor
O=c1oc2ccccc2cc1-c1csc(NN=C2CCCC2)n1	-18%	-4	u	u	-6%
CCCCN(C(=O)c1ccc(Cl)cc1)C1CC2CCC(C1)N2C (stereo not given)	-2%	-7	u	u	11µM*
CCOC(=O)c1ccc(NC(=S)N(CCCN2CCCC(C)C2)Cc2cccs2)cc1 (stereo not given)	7%	8	u	u	-9%
Cc1cccc(C)c1NC(=O)CN1C(=O)CCSc2ccc(S(=O)(=O)N3CCCC3)cc21	8%	7	x	-12%[46.1 µM]	-7%
COc1ccc(-c2csc(NC(=O)C3=NN(c4ccccc4)C(=O)CC3)n2)cc1	20µM*	-32	u	u	7.1µM*
COC(=O)c1c(NC(=O)CSc2ncnc3c2cnn3-c2ccccc2Cl)sc2c1CCCC2	-21%	-85*	u	5.8µM*	u
O=C(Nc1ccc(Cl)cc1)c1ccc2c(=O)n3c(nc2c1)CCCCC3	0%	-21	x	x	u
O=C(CCn1c(=O)[nH]c2ccccc2c1=O)N1CCN(c2cccc(C(F)(F)F)c2)CC1	u	34	u	-4%	9%
COc1ccc(OC)c([C@H]2/C(=C(\O)c3ccccc3)C(=O)C(=O)N2Cc2ccco2)c1	x	x	10%[46.1 µM]	x	x
CCCOC(=O)c1cccc(NC(=O)COc2ccc([N+](=O)[O-])cc2)c1	25µM*	-5	-34%	-10%	u
COc1ccc(CN2C(=O)C(CC(=O)NCCCCc3ccccc3)CC(C(=O)N(C(C)C)C(C)C)=C2C)cc1 (stereo not given)	-30%	19	x	x	x
Cc1nnc(NC(=O)CCN2C(=O)C3CC=CCC3C2=O)s1 (stereo not given)	-17%	-9	x	x	x
O=c1c2ccccc2sn1-c1ccc(Cl)cc1Cl	-23%	-95*	x	x	x
CCC(CC)C(=O)Nc1ccc2nc(SCC(=O)N3c4ccccc4CC3C)sc2c1 (stereo not given)	0%	-32	u	u	x
O=C(Cn1ncc(Cl)c(Cl)c1=O)NCC1CCCCC1	28µM*	-101*	u	18µM*	2.8µM*
O=C(Nc1ccc(C(=O)O)cc1)Nc1ccc([N+](=O)[O-])cc1	-6%	14	-2%	3%	-7%
O=C(Nc1cccc(S(=O)(=O)C(F)F)c1)c1ccc(Cl)c(S(=O)(=O)N2CCOCC2)c1	40µM*	u	10µM*!	u	13µM*
Cc1cccc(NC(=O)CNC(=O)Cn2ncc(Cl)c(Cl)c2=O)c1C	22µM*	x	u	u	0.71µM*
O=[N+]([O-])c1ccc(S(=O)(=O)N2CCN(Cc3c[nH]c4ccccc34)CC2)cc1	-13%	61	-19%	8%	22µM*
Cc1ccc(N=C2NC(=O)/C(=C\c3ccco3)S2)cc1	47%	-24	7%	u	-3%
CC1(C)CC2(CCO1)C(Nc1ccccc1)=NC(=S)N2CC(N)=O (stereo not given)	-9%	28	x	x	24%
O=C(Nc1cccc2ncccc12)c1cc2ccccc2o1	-8%	7	0%	0%	-9%
O=c1c2ccccc2nc(/C=C/c2cccc3ccccc23)n1-c1ccccc1Cl	22µM*	u	x	-13%[46.1 µM]	x
Cc1ccc(N/C=C/C(=O)c2cccs2)cc1	-51%	13	x	x	-2%
COc1cc(CNc2ccc3[nH]c(=O)[nH]c3c2)cc(Br)c1OCC(=O)NC(C)(C)C	u	-71*	-24%	-1%	u
SMILES	FMDV antiviral	HCMV inh	MARV entry inh	LASV entry inh	HCV inhibitor
CN(C)c1ccc(/C=C/C=C2/SC(=S)N(c3ccccc3)C2=O)cc1	u	-36	-3%	-1%	7%
COc1ccc(N2CCN(S(=O)(=O)/C=C/c3ccccc3)CC2)cc1	10%	-1	19%	-2%	-1%
COc1ccc2c(c1)C(CC(=O)NN)CCC2 (stereo not given)	13%	-18	u	u	-4%
CC(=O)Nc1ccc(NC(=O)CSc2nnc(N)n2-c2ccccc2)cc1	-8%	-11	16%[46.1 µM]	9%[46.1 µM]	6%
CC(Sc1n[nH]c(N)n1)C(=O)Nc1cccc2ccccc12 (stereo not given)	-13%	29	-18%	16%	-2%
CC(CN1CCN(C)CC1)OC(=O)c1ccc(F)cc1 (stereo not given)	7%	-71*	7%	u	3%
CCOC(=O)C1(C)CCCCN1C(=O)c1cccnc1 (stereo not given)	-8%	1	x	x	x
COc1ccccc1/C=N/Nc1cc(C)nc2ccc(C)cc12	4%	27	-3%[46.1 µM]	21%[46.1 µM]	u
CC(=O)Nc1cccc(-c2csc(C(C)(O)c3cccc(F)c3)n2)c1 (stereo not given)	u	0	x	x	x
O=C(N/N=C/c1ccccc1[N+](=O)[O-])c1ccc2c(c1)OCCO2	u	-28	2.5µM*	1.4µM*	u
COc1cc(/C=C2\SC(=S)N(CC(=O)Nc3ccc(O)cc3)C2=O)cc(OC)c1OC	-6%	-75*	x	x	-2%
CCOc1ccc(CN2CCc3nc(N4CCN(c5ncccn5)CC4)ncc3C2)cc1OC	u	u	x	-29%[46.1 µM]	x
Cc1ccc(S(=O)(=O)N2CCCCC2)cc1C(=O)Nc1ccc(N2CCOCC2)cc1	-21%	-33	-5%	0%	u
Cc1cc(/C=C(/C#N)c2nc3ccccc3[nH]2)c(C)n1-c1cccc([N+](=O)[O-])c1	0%	-11	u	10µM*	u
NC(=O)c1sc2nc3c(c(-c4cccnc4)c2c1N)CCC3	x	-34	-1%	15%	10%
OC(CNc1nc(C(F)(F)F)nc2ccccc12)c1ccccc1 (stereo not given)	-22%	-66*	u	u	u
COc1ccc(NC(=O)Cc2ccc(Cl)cc2)cc1S(=O)(=O)N1CCCCC1	-4%	u	x	x	14µM*
COc1cc(C2N(c3ccccc3)CCN2c2ccccc2)ccc1OC(C)=O	-12%	-63*	13%[46.1 µM]	14%	-11%
CCc1ccc(C2=NNC(=Nc3cccc(S(=O)(=O)N(C)C)c3)SC2)cc1	-7%	-99*	u	u	4.5µM*
Cc1ccc(C)c(-c2csc(N/N=C/c3ccco3)n2)c1	-9%	u	5µM*	2µM*	13µM*
CC(=O)c1cnn(-c2nc3c(C)cccc3s2)c1C	40%	-99*	0%	u	4%
Cc1ccc(C(=O)N/N=C\c2cc3c(cc2Br)OCO3)s1	4%	41	u	11µM*	-5%
CCOC(=O)c1sc(N2C(=O)c3oc4cc(C)c(C)cc4c(=O)c3C2c2cccc(O)c2)nc1C (stereo not given)	2%	-5	u	21%[46.1 µM]	x
COc1ccc(C(C[N+](=O)[O-])C2(c3ccc(OC)c(OC)c3)C(=O)c3ccccc3C2=O)cc1 (stereo not given)	-87%	x	11µM*	16µM*	u
Cc1ccc(NC(=O)c2ccc([N+](=O)[O-])o2)cc1S(=O)(=O)N1CCOCC1	-25%	-95*	u	u	10µM*
CCOc1cccc(/C=N/Nc2ccc(S(=O)(=O)N(CC)CC)cn2)c1O	0%	-100*	u	u	u
COc1ccc(OC)c(NC(=O)c2cc3cc4ccc(C)cc4nc3s2)c1	-7%	-15	9%[46.1 µM]	16%[46.1 µM]	x
Nc1c(C(=O)Nc2ccc(Cl)c(C(F)(F)F)c2)sc2nc3c(cc12)N1CCC3CC1	u	-93*	u	u	x
